ALOX12 inh = ALOX12 (human) lipoxygenase inhibition. P18054. purified 12hLO, xylenol orange hydroperoxide absorbance. Potency, µM (top dose mostly 108 µM), for inactives: at the top dose activity change, negative = inhibition, actives largely listed as inhibitors. 1.1% of 580,000 active; also: % is scaled to controls: 0 for no effect and ±100 for the full control effect
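Purified human 12hLO at 150 nM in 25 mM Hepes, 0.01% Triton X-100, pH 7.0, preincubated 15 min at room temperature with compound. Reaction started with 40 uM arachidonic acid, 30 min at room temperature. Hydroperoxide measured by Fe-xylenol orange, 573/405 nm absorbance ratio.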
HP1b chromo inh = inhibitors of HP1-beta chromodomain binding to methylated histone tails. P83916. AlphaScreen HP1-beta / biotin-H3K9me3 peptide binding. Potency, µM (titrated, usually from 114 µM), for inactives: top-dose activity change, negative = inhibition, usual class: inhibitors. 0.56% of 390,000 active. AID 540317; also: nearly all actives have a fitted effect of over 70% in size
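Compound inhibition of the preformed complex between 50 nM HP1-beta and 50 nM biotinylated H3K9me3 peptide was read by AlphaScreen. Buffer was PBS pH 7.4 with 0.01% Tween-20. Incubations ran 30 min at room temperature, with 10 ug/mL donor/acceptor beads.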
Sfp inh = blocks B. subtilis Sfp PPTase activity; AID 1490; Q9F4F7; 3.5% of 310,000 active; Potency, µM, for the others: largest response in the series, negative = inhibition, hits mostly inhibitors; Biochemical Sfp PPTase activity, qHTS;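 also: the enzyme is Sfp with the accession as filed and its product quenches rhodamine fluorescence; 0% = enzyme reaction without inhibitor and -100% = no enzyme wells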
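Sfp 15 nM + cpd, 15 min RT; start w/ rhodamine-CoA 5 uM, BHQ-2-YbbR 12.5 uM (final); 50 mM Hepes pH 7.6, 10 mM MgCl2, 0.01% NP-40, 0.01% BSA; read 525/598 nm at 0 and 30 min.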
BAZ2B inh = inhibitors of human BAZ2B bromodomain; Q9UIF8; AlphaScreen BAZ2B-H3K14Ac peptide displacement; Potency, µM (top dose mostly 114 µM), without a hit: top-dose activity change, negative = inhibition, usual class: inhibitors; 4.4% of 360,000 active; also: % is scaled to controls: 0 for no effect and ±100 for the full control effect; nearly all actives have a fitted effect of over 60% in size
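BAZ2B 50 nM plus b-H3(5-23)K14Ac 50 nM, PBS pH 7.4/0.01% Tween-20, 30 min RT; compound added (max 110 uM), 30 min RT; streptavidin donor/Ni-chelate acceptor beads 10 ug/mL final, 20 min dark; AlphaScreen read.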
JMJD2A Tudor inh = blocks the human JMJD2A Tudor domain; AlphaScreen JMJD2A-Tudor / H3K4me3 peptide binding; Potency, µM (top dose mostly 114 µM), for the others: at the highest dose activity change, negative = inhibition, most hits filed as inhibitors; 4.4% of 390,000 active; also: % is scaled to controls: 0 for no effect and ±100 for the full control effect; nearly all actives have a fitted effect of over 50% in size
G9a inh = inhibitors of human histone lysine methyltransferase G9a | Q96KQ7 | G9a H3K9 monomethylation, AlphaScreen, 2 h | Potency, µM (doses to about 102 µM), for the others: at the highest dose activity, negative = inhibition, actives largely listed as inhibitors | 8.8% of 350,000 active; also: % is scaled to controls: 0 for no effect and ±100 for the full control effect; nearly all actives have a fitted effect of over 75% in size
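Signal arises when biotinylated H3K9 peptide, once monomethylated, bridges streptavidin donor and antibody-captured acceptor beads. Enzyme at 20 nM was preincubated 15 min with test compounds; peptide 500 nM and SAM 20 uM then reacted for 2 h.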
The depositor's hits bear a star; u = inconclusive; x = no result given; ! = not confirmed by another sample; [ ] = another dose, or the depositor's remark. Most compounds without a hit are left out; they make up all but 8.7% or so of the library. Calls follow the shape of the dose curve; as a rule, active = well fitted curve in the direction sought with a large enough effect; inconclusive = small, poorly fitted or top-dose-only effect, or another doubt; inactive = no such curve, though single readings can be large; an effect the other way counts as inactive or inconclusive. Potency is read from the fitted curve at half-maximal effect.

SMILES | ALOX12 inh | HP1b chromo inh | Sfp inh | BAZ2B inh | JMJD2A Tudor inh | G9a inh
CCOc1cc(/C=N/Nc2nnc(C)n2N)ccc1OC(C)=O | u | 44.6% | u | -14.1% | 9.1% | 44.7µM*
O=C(c1cccc(S(=O)(=O)NC2CC2)c1)N1CCN(c2ccccc2F)CC1 | 23.8% | x | x | x | x | x
COc1ccc(-c2csc(N=C(N)N)n2)cc1 | -7.6% | 11.2% | -2.4% | u | -30.3% | u
Nc1c(C(=O)O)sc2nc(-c3ccc(F)cc3)cc(-c3ccccc3)c12 | -26.0% | 58.6% | 50.1µM* | -16.4% | -23.3% | u
Cc1cc(C)nc(SCC(=O)NNC(=O)c2cccs2)n1 | 3.2% | u | 6.2% | -9.2% | -1.4% | 56.2µM*
O=C(CSc1nccc(=O)[nH]1)N1N=C2/C(=C/c3ccco3)CCCC2C1c1ccco1 (stereo not drawn) | u | u | 10µM* | x | 44.7µM* | u
Cc1noc([C@@H]2CC(F)(F)CN2S(=O)(=O)c2ccc(F)cc2)n1 | 47.6% | x | x | x | x | x
CCCOc1ccc(CCc2n[nH]c(=S)n2Cc2ccccc2)cc1 | u | 28.9% | -7.9% | 0.6% | -33.6%[57.1 µM] | u
N[C@@]1(C(=O)O)CN[C@@H](C(=O)O)C1 | -23.4% | x | 22.4µM* | x | x | 28.7%[59 µM]
COCc1ccc(CNC(=O)C(C)(C)C)cc1 | -3.8% | x | x | x | x | x
Cc1cccc(-n2c(-c3csc4ccccc34)n[nH]c2=S)c1 | -21.9% | u | u | u | u | 1.26µM*
CC(=O)N1CCN(c2ccccc2NC(=O)C2(c3ccc(Br)cc3)CCCC2)CC1 | 12.1% | x | x | x | x | x
CN1CCN(CC/C=C2/c3ccccc3Sc3ccc(S(=O)(=O)N(C)C)cc32)CC1 | u | -13.2% | -19.1% | u | u | 50.1µM*!
Cc1ccsc1/C=N/n1c(-c2cccnc2)n[nH]c1=S | u | -5.0% | -1.2% | -29.3% | 4.47µM* | u
Cc1ccccc1C(=O)N1CCC(C(=O)Nc2ccccc2N2CCCC2)CC1 | -1.7% | -4.4% | x | 1.5% | -28.2% | 50.1µM*
COC(=O)c1ccc(/C=C(\C#N)C(=O)NC(C)c2ccccc2)cc1 (stereo not drawn) | u | 11.7% | 31.6µM* | -3.1% | -30.8% | 50.1µM*
N#CC1=C(N)OC2=C(C(=O)CCC2)C12CCN(C(=O)OCc1ccccc1)CC2 | u | 27.8% | -5.8% | -34.1% | -11.0%[57.1 µM] | 50.1µM*
Cc1ccc(N(Cc2cc3ccc(C)cc3[nH]c2=O)C(=O)c2ccco2)cc1 | u | -2.1% | 22.4µM* | -21.6% | -35.8% | u
O=C(CCc1c[nH]c2ccccc12)N1CCC2(CCCCO2)CC1 | 0.6% | x | x | x | x | x
CC[C@H](C)[C@H]1CNC(=O)C(=O)N1CC1CCN(CCCc2ccc(OC)c(OC)c2)CC1 | 0.7% | -3.7% | x | x | 79.4µM* | x
CCOC(=O)c1[nH]cnc1N=Nc1c(O)ccc2ccccc12 | 10.9% | -31.3% | 14.4% | 11.2µM* | 79.4µM* | 50.1µM*
COc1ccccc1CN1CCC2(CC1)CCN(C(=O)c1ccncc1)CC2 | 6.2%[57.4 µM] | x | -1.8% | x | x | -10.9%[12.7 µM]
Oc1nc(-c2ccc(Cl)cc2)n2ccncc12 | -6.9% | 37.5% | 7.9% | 79.4µM* | u | 14.1µM*
CC(=O)c1cccc(NC(=O)COC(=O)c2ccccn2)c1 | 0.0% | 22.6% | 22.3% | u | 0.0% | 11.7%[59 µM]
O=C(Nc1ccc(Cl)cc1)Nc1ccccc1CC[N+](=O)[O-] | -1.8% | -7.7% | -2.9% | -28.3% | 22.4µM* | -43.0%
SMILES | ALOX12 inh | HP1b chromo inh | Sfp inh | BAZ2B inh | JMJD2A Tudor inh | G9a inh
CN(C)S(=O)(=O)c1cccc(C(=O)OCC(=O)Nc2cc(C(F)(F)F)cc(C(F)(F)F)c2)c1 | 7.9% | x | x | x | x | x
CC(C)(C)c1ccc(C(=O)NNc2cc(Cl)cc(Cl)c2)cc1 | 147.9% | 64.5% | 13.7% | -9.7% | -2.3% | 22.4µM*
O=S(=O)(c1ccc(N2CCOCC2)cc1)N1CCOCC1 | 85.8%[57.4 µM] | 21.7% | 6.8% | 5.9% | -14.2% | 11.3%[59 µM]
c1cncc(-c2nc(Sc3nnnn3C3CCCC3)c3ccccc3n2)c1 | -27.2% | x | x | x | x | x
O=C(/C=C/c1ccccc1Br)c1ccc(O)c(CCCl)c1 | 12.6µM* | x | x | x | x | x
CNC(=O)N1CCOc2ccc(CCC(=O)NCC3CC3)cc2C1 | 67.2% | x | x | x | x | x
O=C(COc1ccc([N+](=O)[O-])cc1)Nc1nc(-c2ccccn2)cs1 | 18.1% | 9.1% | x | 56.2µM* | 28.2µM* | 35.5µM*
Cc1c(Cl)cccc1NC(=O)CCC(=O)N/N=C/c1ccc[nH]1 | -14.2% | 2.1% | 44.7µM* | 5.3% | -28.6% | 17.8µM*
COCCn1c(SCC(=O)c2ccc3c(c2)OCCO3)nnc1C(C)C | u | -8.1% | u | 0.5% | 79.4µM* | 17.8µM*
Cc1noc2ncnc(Oc3ccc(Cl)cc3Cl)c12 | -18.6% | 11.2% | 15.3% | 12.9% | 56.2µM* | 4.7%
CCOc1ccc2nc(SCC(=O)Nc3cccc(S(=O)(=O)NC4=NCCCCC4)c3)[nH]c2c1 | -0.7% | 9.8% | -21.7% | -16.2% | -29.5% | 44.7µM*
O=C(CSc1cn[nH]n1)Nc1cccc(C(F)(F)F)c1 | 13.5% | 44.1% | 25.1% | 2.7% | -1.4% | u
Cc1oc(-c2ccccc2)nc1C(=O)N(C)Cc1ccc(C(N)=O)cc1 | 5.2% | x | x | x | x | x
Cn1c(=O)c(C(=O)COC(=O)c2cc(-c3ccco3)nc3ccccc23)c(N)n(Cc2ccccc2)c1=O | x | x | 31.6µM* | 44.7µM* | x | 8.91µM*
Cc1cc(=O)[nH]c(NN=C2CCCCC2C)n1 (stereo not drawn) | 33.4% | -23.5% | x | x | 0.891µM* | x
COc1cc(C(c2c(C)[nH][nH]c2=O)c2c(C)[nH][nH]c2=O)cc(Cl)c1O | u | 21.1% | 6.6% | u | 4.8% | 44.7µM*
O=S(=O)(c1cccnc1)N1CCC(N(Cc2cccnc2)C2CCOCC2)CC1 | 15.9% | x | x | x | x | x
CCOC(=O)Cc1cc(=O)n2[nH]c(NCc3ccc(CC)cc3)nc2n1 | -26.4% | x | x | x | x | x
O=C(NC1CC1)c1ccc2c(c1)CC(=O)N2Cc1ccc(F)cc1 | -11.1% | x | x | x | x | x
Cc1ccc(SCC(=O)OCC(=O)NC2CCCCCCC2)cc1 | -9.9% | 79.1% | x | 32.1% | 20.7% | 8.6%[0.501 µM]
Fc1ccc(Br)cc1/C=N/Nc1c(Cl)cc(Cl)cc1Cl | 17.8µM* | x | x | x | x | x
